Only some compounds are listed: those with a hit (about 8.2% of all), similar ones and a draw of the others.
KB-V1 cytotox: KB-V1 MDR subline cytotoxicity; KB-V1 MDR cells viability, CellTiter-Glo, 72 h; 400,000 tested, 3.4% active; Potency, µM (titrated, usually from 46.1 µM), usual class: cytotoxic; AID 1347076; also: % is scaled to controls: 0 for no effect and ±100 for the full control effect; nearly all actives have a fitted effect of over 60% in size
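Readout: CellTiter-Glo luminescence, 10 min after addition. Cells: KB-V1 MDR subline, 72 h at 37 degrees C with compound. Analysis: corrected, normalized data fitted to concentration-effect curves.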
ELG1 repair inh: inhibitors of ELG1-dependent DNA repair in HEK293T cells; HEK293T ELG1-luciferase reporter, luminescence, 16 h; DNA damage induced by 5-fluorouridine; Potency, µM (titrated, usually from 46.1 µM), for the others: top-dose activity change, negative = inhibition, hits mostly inhibitors; 330,000 tested, 2.3% active; AID 504467; also: % is scaled to controls: 0 for no effect and ±100 for the full control effect; nearly all actives have a fitted effect of over 55% in size
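In this reporter screen, reduction of luminescence relative to DMSO vehicle indicated activity. Compounds and 5-fluorouridine were added together to 2,000 cells per well, incubated for 16 hr at 37 °C, then developed with ONE-Glo.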
SW480 rereplic: induces DNA re-replication in SW480 colon adenocarcinoma cells; SW480 DNA re-replication, Hoechst DNA content imaging, 48 h; Potency, µM (highest dose often 46.1 µM), for inactives: top-dose re-replication activation, actives largely listed as activators; 340,000 tested, 1.8% active; AID 624297; also: % of control where 0% means no effect; nearly all actives have a fitted effect of over 55% in size
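DNA re-replication was detected as more nuclei of elevated Hoechst intensity after 48 hr exposure to compound (23 nL pinned per well of 250 cells).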
MCF10A rereplic: DNA re-replication induction in MCF 10a cells. MCF 10A DNA re-replication, Hoechst nuclear intensity, 48 h. Potency, µM (top dose mostly 46.1 µM), inactives show top-dose activity, positive = re-replication, actives largely listed as activators. 350,000 tested, 2.9% active. AID 624296; also: % of control where 0% means no effect; nearly all actives have a fitted effect of over 50% in size
KB-3-1 tox: KB-3-1 parental cell cytotoxicity | 400,000 tested, 1.4% active | Potency, µM (titrated, usually from 46.1 µM), actives largely listed as cytotoxic | KB-3-1 viability, CellTiter-Glo ATP luminescence, 72 h; also: % is scaled to controls: 0 for no effect and ±100 for the full control effect; nearly all actives have a fitted effect of over 60% in size
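72 h, 37 °C compound treatment of KB-3-1 parental cells; CellTiter-Glo added, 10 min, luminescence read. Data corrected against DMSO-only plates and normalized before curve fitting.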
An asterisk follows results filed as active; i = inactive; ? = inconclusive; . = no result shown; ! = a repeat was not active; [ ] = dose if it differs, or a comment. Calls follow the shape of the dose curve; as a rule, active = well fitted curve in the direction sought with a large enough effect; inconclusive = small, poorly fitted or top-dose-only effect, or another doubt; inactive = no such curve, though single readings can be large; an effect the other way counts as inactive or inconclusive. Potency is read from the fitted curve at half-maximal effect.

SMILES	KB-V1 cytotox	ELG1 repair inh	SW480 rereplic	MCF10A rereplic	KB-3-1 tox
Cc1sc(NC(=O)C2CCCO2)c(C#N)c1C (centres undefined)	i	?	-8.4%	-4.9%	i
Cc1nn(C)c(C(=O)Nc2ccn(Cc3ccccc3F)n2)c1[N+](=O)[O-]	25.9µM*	-0.9%	-1.0%	6.2%	i
Cc1cc(C(=O)CSc2nnc(-c3ccc(Cl)cc3)n2CC2CCCO2)c(C)n1C (centres undefined)	6.51µM*	1.7%	1.7%	10.0%	i
Cc1ccccc1C(=O)NC1(C(F)(F)F)N=C(c2ccccc2)N(Cc2ccccc2)C1=O (centres undefined)	?	.	.	.	i
Cc1cc(C)cc(C(=O)Nc2ccc(N3CCN(C(=O)c4ccco4)CC3)cc2)c1	.	20.6µM*	?	25.2%	.
COc1cc(NC(=O)c2ccc(C)cc2C)ccc1NC(=O)c1cc2ccccc2o1	i	5.6%	?	9.2µM*	?
O=C(C1CCN(S(=O)(=O)c2cccc3cccnc23)CC1)N1CCN(c2ccccn2)CC1	i	-18.3%	-2.0%	2.6%	i
COc1cc(C(=O)NC(C)C2CC3CCC2C3)ccc1OC(F)F (centres undefined)	20.6µM*	?	6.8%	14.1%	i
COc1ccc(CNC(=O)C2CCN(S(=O)(=O)c3ccc4c(c3)CCCN4C(C)=O)CC2)cc1	i	.	.	.	i
COCCOc1cc(Nc2nnc(C(F)(F)F)s2)c(Cl)cc1Cl	?	6.51µM*	3.0%	11.3%	?
CCn1c(SCC(=O)N2CCCc3ccccc32)nc2c1c(=O)n(C)c(=O)n2C	2.91µM*	?	-3.8%	3.2%	?
Cc1c(C(=O)NCc2cccs2)oc2ccc(S(=O)(=O)N3CCOCC3)cc12	?	10.3µM*	-7.4%	0.2%	i
COc1cc2c(cc1OC)C(C)N(C(=O)c1cc3c(s1)-c1c(C)cccc1OC3)CC2 (centres undefined)	i	?	-0.1%	16.4µM*	i
CCCSC(=S)c1c(C)[nH]n(-c2ccccc2)c1=O	?	13µM*	?	17.0%	?
CCOC(=O)C1=C[C@@H](c2ccccc2)N(S(=O)(=O)c2ccc(C)cc2)[C@H]1c1ccccc1Cl	i	.	.	.	i
COc1ccc(NC(=O)COc2ccccc2Cc2ccccc2)cc1S(=O)(=O)N1CCOCC1	?	?	2.4%	22.3%	i
O=C(C[C@@H]1C/C=C\CCCC(=O)OC[C@@H]2CCCN2C1=O)N[C@H](CO)Cc1ccccc1	i	15.0%	-1.4%	12.6%	i
CCOc1ccccc1Nc1sc(C(=O)c2ccc(Cl)cc2)c(N)c1C#N	i	.	.	.	?
O=C1Nc2ccc(Br)cc2/C1=C/C(=O)c1ccccc1	?	.	?	18.4µM*	?
Cc1ccn2c(=O)cc(COc3ccc(NC(=O)COc4ccc(C)c(C)c4)cc3)nc2c1	i	.	.	.	i
O=C(Cn1c(COc2ccc(Cl)cc2)nc2ccccc21)NCC(F)(F)F	i	11.1%	-3.7%	0.7%	i
Cc1ccc(NC(=O)CSc2nnc(-c3cnccn3)n2Cc2ccco2)cc1	7.31µM*	-17.0%	-2.7%	10.7%	i
COc1ccc(/C=N/NC(=O)c2ccccc2OC)cc1COc1ccccc1[N+](=O)[O-]	?	13µM*	?	?	i
c1ccc(-c2ccc(-c3nc(-c4cccnc4)no3)cc2)cc1	16.4µM*	?	-8.5%	17.3%	i
CC(=O)c1c(C)[nH]c(C(=O)COc2cc(C)cc(C)c2)c1C	2.59µM*	-15.3%	1.1%	20.8%	i
SMILES	KB-V1 cytotox	ELG1 repair inh	SW480 rereplic	MCF10A rereplic	KB-3-1 tox
COC(=O)[C@]12CCCCC=C1N(Cc1ccc(Cl)cc1Cl)C(=O)[C@H](CC(=O)NCCCN1CCCC1=O)C2	?	.	.	.	i
O=C(Nc1ccn(Cc2ccccc2F)n1)c1ccc(COc2ccccc2Cl)cc1	2.59µM*	?	5.4%	?	?
Cc1ccc2c(c1)c1ncnc(N3CCOCC3)c1n2C	23.1µM*	?	-1.7%	?	i
OCC(CO)c1cnnc2ccccc12	i	.	-1.7%	-6.0%	i
C(=C\c1nc2ccccc2o1)/c1ccc2c(c1)OCO2	i	.	.	.	i
CC1(C(=O)NC(=S)NNC(=O)c2ccncc2)CCCCC1	?	-3.3%	9.2µM*	11.3%	?
CC(=O)Oc1ccc(C2(C)CC(C)(C)NC(=S)N2C)c(OC(C)=O)c1 (centres undefined)	i	12.2%	19.0%	1.3µM*	i
Cc1cnc(NC(=O)NCC2CCCC(CNC(=O)Nc3ncc(C)s3)C2)s1 (centres undefined)	i	20.6µM*	15.8%	?	?
O=C(CN1C(=O)NC2(CCCCCC2)C1=O)N1CCC(Cc2ccccc2)CC1	18.4µM*	?	0.6%	25.1%	?
Cc1cccc(-n2c(O)c(C=Nc3cc(O)ccc3C)c3ccccc3c2=O)n1	i	-16.0%	-0.2%	-1.2%	i
CC(=NNC(=O)c1ccncc1)c1ccccc1Cl	i	.	-2.7%	-12.2%	i
O=C(CN1CCOCC1)Nc1ccc(OCc2ccccc2)cc1	i	16.6%	-12.6%	-1.2%	i
O=C(Nc1cccnc1)c1ccc(COc2cc(Cl)ccc2Cl)o1	23.1µM*	?	3.8%	?	?
O=C(CSc1nnc(-c2cccs2)o1)c1cccs1	i	?	?	3.66µM*	i
CC(C)COCc1ccc(O)c2ncccc12	?	20.6µM*	?	29.9%	?
O=C1CC(O)(c2ccccc2)C(c2ccccc2)=C1c1ccccc1 (centres undefined)	17.8µM*	?	-2.4%[9.22 µM]	17.4%	?
COc1cc(Cl)c(C)cc1NC(=O)c1ccccc1NC(=O)CN1CCOCC1	?	16.4µM*	-0.5%	2.2%	i
COc1ccc(OC)c(C(=O)CN2C(=O)N(c3ccc(C)cc3)S(=O)(=O)c3ccccc32)c1	i	.	.	.	i
O=C1CSC(c2cccnc2)N1Cc1ccc(Cl)c(Cl)c1 (centres undefined)	i	16.9%	-7.8%	1.8%	i
O=C(Nc1cccc(S(=O)(=O)N2CCOCC2)c1)c1ccc2c(=O)n3c(nc2c1)CCCCC3	?	11.6µM*	-5.7%	?	i
COCCN(CC(=O)Nc1cccc(C)c1C)C(=O)C1(c2ccc(Cl)cc2)CCC1	i	?	-12.4%	78.5%	i
CCn1c2ccccc2c2cc(NC(=O)c3ccc(C)c([N+](=O)[O-])c3)ccc21	i	?	-2.9%	-1.0%	?
COc1ccc2[nH]c(C)c(CCNC(=S)Nc3cc(C)ccc3C)c2c1	i	6.2%	16.4µM*	?	i

Screening data (PubChem)
